PubChem BioAssay AID588443 (Southern Research Specialized Biocontainment Screening …, 2011)
Potency and affinity values are given separately. Inconclusive results are not listed. Where a call stands in place of a potency, no number is given. The source made the active and inactive calls. How the calls were made is not given here.

Assay: THP-1 cell cytotoxicity, cytotoxicity control, set 5 (AID 588443)
Conditions: THP-1 cell viability, cytotoxicity CC50; series mostly up to 100 µM

| SMILES | outcome |
| --- | --- |
| COC(=O)CSc1ncnc2c1cnn2-c1ccc(C)cc1C | inactive |
| CCOC(=O)CSc1ncnc2c1cnn2-c1ccc(C)cc1C | inactive |
| CCOC(=O)CSc1ncnc2c1cnn2-c1ccccc1 | inactive |
| COc1ccc(N2CCN(C(=O)c3ccc(CNc4c(N5CCOCC5)c(=O)c4=O)cc3)CC2)cc1 | inactive |
